Data on 49 compounds can be found in ChEMBL document CHEMBL3988442, “University of Dundee, Small-Polar-MMV Screening Library” (2021).

The structures appear in SMILES notation. Among all 48,000 compounds or so, about 13,000 (27%) showed an effect of 50% or more. The list shows a part of the results.

The subject of the assay is Wolbachia pipientis. Nature of the assay: Anti-Wolbachia Cell-Based Screen. Type of assay: functional. Also on record: scale not given: in the data most compounds retested in dose-response had high values. As to conditions: 5 µM.
For the compound `CC(C)[C@H](NS(C)(=O)=O)C(=O)NCc1cc(-c2ccccc2)n[nH]1`, the “Percent Effect” value was determined as 101.1%.

In the case of `CCOc1ccc(CN2CCN(CCOC)[C@@H]3CS(=O)(=O)C[C@@H]32)cc1`, the “Percent Effect” value worked out at -4.58%.

In the case of `Cc1ccc(-c2nc(CN3CCn4c(nnc4C4CC4)C3)cs2)o1`, the “Percent Effect” value is reported as 3.918%.

`Clc1cccnc1N1CCC(NCc2cccc3cn[nH]c23)C1` (centres undefined): the “Percent Effect” value turned out to be 0.5809%.

On to `Cc1nn2c(N3CCCC(C#N)C3)cc(-c3ccccc3)nc2c1C` (centres undefined), for which the “Percent Effect” value is recorded as -8.58%.

Consider `c1ccc(CN2CCCC(CNc3ncnc4c3CCNCC4)C2)cc1` (centres undefined), for which the “Percent Effect” value is listed as 100.7%.

As to `CN(Cc1ccsc1)C(=O)c1cc2c([nH]c1=O)CCCC2=O`, the “Percent Effect” value is given as 2.933%.

For the compound `Cc1cccc(CNC2CCCc3c2cnn3C)c1.Cl` (centres undefined), the “Percent Effect” value is listed as 0.5584%.

`CN(C)C(=O)COCc1cncc2c1CCN(C1CCOCC1)C2.O=C(O)C(F)(F)F.O=C(O)C(F)(F)F`: the “Percent Effect” value was determined as 119.4%.

In the case of `Cc1nc[nH]c1-c1nccn1CCN1CCCC1=O`, the “Percent Effect” value is reported as 101.5%.

For `NC(=O)C1CCN(C(=O)c2cc(Br)ccc2-n2cnnn2)CC1`, the “Percent Effect” value came to 120.4%.

With `CN(Cc1cc(-c2ccccc2)no1)C(=O)CNS(C)(=O)=O`, the “Percent Effect” value is given as -3.143%.

With `Cc1cc(NC(=O)CN(CC(C)O)c2ccccc2)on1` (centres undefined), the “Percent Effect” value is on record as -1.303%.

As for `CN1CCc2[nH]cnc2C12CCN(C(=O)c1noc3c1CCCC3)CC2`, the “Percent Effect” value was 33.96%.

On to `CCCC(=O)N1CCN(Cc2cc(-c3ccncc3)nn2C)CC1`, for which the “Percent Effect” value turned out to be 103.8%.

For the compound `CC(C)(C)OC(=O)N1CCN(c2ccc(F)cc2)CC1C(=O)O` (centres undefined), the “Percent Effect” value is on record as 89.96%.

With `COc1c(CNC2CCCOc3ccccc32)c(C)nn1C` (centres undefined), the “Percent Effect” value is -2.484%.

Regarding `CC(Cn1cccn1)NC(=O)Nc1ccc(N2CCCCC2)nc1` (centres undefined), the “Percent Effect” value was -23.5%.

On to `Cc1nc(NC(=O)NC2CC(=O)N(C(C)C)C2)nn1C(C)C` (centres undefined), for which the “Percent Effect” value is recorded as -10.65%.

Consider `NC(=O)CN1CCC(NC(=O)c2ccn(-c3cccc(F)c3)n2)CC1`, for which the “Percent Effect” value is on record as -0.7272%.

On to `Cc1cc(C(=O)N2CCO[C@H]3[C@H](Oc4ccccn4)CC[C@@H]32)c(C)[nH]1.O=C(O)C(F)(F)F`, for which the “Percent Effect” value was -3.803%.

As for `CC(=O)Nc1cnc(Oc2ccccc2F)nc1`, the “Percent Effect” value was -1.763%.

For the compound `Cc1cc(C)n(CC2CCCN2C(=O)Cc2cn3ccsc3n2)n1` (centres undefined), the “Percent Effect” value is on record as 5.291%.

Consider `CN(Cc1nnnn1C1CC1)c1cccc2ccccc12`, for which the “Percent Effect” value is -12.9%.

For `Cc1cc(-c2cnn(CCNC(=O)C3CCCO3)c2C2CC2)on1` (centres undefined), the “Percent Effect” value is given as -7.58%.

For `COc1ccc(C(=O)NCCCOC(C)c2ccccc2)c(OC)c1` (centres undefined), the “Percent Effect” value is 92.39%.

In the case of `COc1c(CNCc2cccnc2OC(C)C)c(C(C)C)nn1C`, the “Percent Effect” value is 2.472%.

`c1ccc2sc(N3CCOC(Cn4cccn4)C3)nc2c1` (centres undefined): the “Percent Effect” value is reported as 4.7%.

For the compound `CS(=O)(=O)N1CC[C@]2(O)CCN(CCCC(=O)c3ccccc3)C[C@@H]2C1`, the “Percent Effect” value is 92.75%.

On to `O=C(c1cccnc1)N1C[C@@H]2OCC(=O)N(Cc3cccnc3)[C@@H]2C1`, for which the “Percent Effect” value was determined as -21.42%.

As to `Cc1ccc([C@]2(O)CC[C@H]3CN(Cc4cc(C)c(O)c(C)c4)C[C@H]32)nc1.O=C(O)CC(O)(CC(=O)O)C(=O)O`, the “Percent Effect” value is recorded as -15.37%.

As for `O=C(N[C@@H]1CN(Cc2ccccc2)C[C@@H]2CCCO[C@@H]21)C1CC1.O=C(O)C(F)(F)F`, the “Percent Effect” value is listed as -2.249%.

Turning to `CC(C)CC(NCc1cccs1)c1ccccn1` (centres undefined), the “Percent Effect” value amounted to 107.8%.

Consider `CCC(CO)N(Cc1ccccn1)Cc1c[nH]nc1-c1ccc(F)cc1` (centres undefined), for which the “Percent Effect” value stood at -3.197%.

`CC(C)c1nc(C2CCCN(C(=O)c3ccc4[nH]nnc4c3)C2)no1` (centres undefined): the “Percent Effect” value was 134.9%.

For `Cc1ccc(N2CCC(CCN3CCCC3=O)CC2)nn1`, the “Percent Effect” value was determined as 86.49%.

On to `COCCN1CCC2(CC1)CC(CC(N)=O)c1ccc(F)cc12` (centres undefined), for which the “Percent Effect” value was 8.076%.

Regarding `O=C(O)c1cccc(CC2CCN(c3cnccn3)CC2)c1`, the “Percent Effect” value is -21.8%.

Turning to `CCc1noc(CS(=O)(=O)C/C=C/c2ccccc2)n1`, the “Percent Effect” value is listed as -3.698%.

Regarding `COCC(C)NC(=O)c1cc(Br)c2c(c1)OCCO2` (centres undefined), the “Percent Effect” value is -1.818%.

Consider `Cn1nnc2c1CCN(C(C(=O)N1CCCCC1)c1ccccc1)C2` (centres undefined), for which the “Percent Effect” value is 4.107%.

For `CCC(NC(=O)c1cccc2cc[nH]c12)C(=O)N1CCOCC1` (centres undefined), the “Percent Effect” value is on record as 1.714%.

In the case of `COCCn1cc(NC(=O)NCC2CCN(c3ccccc3)C2)cn1` (centres undefined), the “Percent Effect” value was 6.997%.

For `O=C(c1ccoc1)N1CCC(NCc2cccnc2)CC1`, the “Percent Effect” value is -13.71%.

For `Fc1ccc(CNCc2cc(Br)c3c(c2)OCO3)cc1`, the “Percent Effect” value was -17.14%.

Take `CN(Cc1ccc(-n2cccn2)cc1)c1nc(N)nc2c1CCNCC2`: the “Percent Effect” value is reported as 3.985%.

As for `Cc1ccc(-c2cn3c(n2)CO[C@@H](CNCc2nccn2C)C3)cc1`, the “Percent Effect” value is -11.82%.

As for `COCCN(CC1CCCN(C2Cc3ccccc3C2)C1)C(=O)COC` (centres undefined), the “Percent Effect” value is recorded as -1.224%.

As for `CN(C)CCN1CC(C(=O)NCc2ccc(C#N)cc2)CC1=O` (centres undefined), the “Percent Effect” value is listed as -12.86%.
